# Assay results as given in article PMC7862700, “An all-to-all approach to the identification of sequence-specific readers for epigenetic DNA modifications on cytosine”.
# Tests used:
# Assay in all cases: DAPPL (digital affinity profiling via proximity ligation, sequencing); 10 mM Tris-HCl pH 7.5, 50 mM NaCl, 1 mM DTT, 4% glycerol, room temperature, 30 min; GST-TFs on glutathione beads, 16-mer random dsDNA library, 0.1% formaldehyde crosslink after washing; high values mean tight binding
# Details in all cases: protein: recombinant; tags: N-terminal GST; dsDNA, one strand shown
# ETV1 = ETV1 (Homo sapiens, UniProt P50549 1-477)
# Summary of the method: (§1)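 Beads coated with glutathione captured GST-fused human transcription factors that had been expressed in yeast, and the factors were then given DNA barcodes and pooled with a tag-only sample. The pools were incubated with 200 nmole of a random double-stranded 16-mer DNA library in Tris/NaCl/DTT/glycerol buffer for 30 min at room temperature, washed, crosslinked with 0.1% formaldehyde and proximity-ligated with BsaI/T4 ligase at 37 °C for 1 h. PCR amplification and Illumina NextSeq500 sequencing came last. Binding signal is each hexamer's read frequency for a factor divided by its frequency for the tag-only sample.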
# ERF = target: T1, ERF (Homo sapiens, UniProt P50548 1-548)
# T1 sequence: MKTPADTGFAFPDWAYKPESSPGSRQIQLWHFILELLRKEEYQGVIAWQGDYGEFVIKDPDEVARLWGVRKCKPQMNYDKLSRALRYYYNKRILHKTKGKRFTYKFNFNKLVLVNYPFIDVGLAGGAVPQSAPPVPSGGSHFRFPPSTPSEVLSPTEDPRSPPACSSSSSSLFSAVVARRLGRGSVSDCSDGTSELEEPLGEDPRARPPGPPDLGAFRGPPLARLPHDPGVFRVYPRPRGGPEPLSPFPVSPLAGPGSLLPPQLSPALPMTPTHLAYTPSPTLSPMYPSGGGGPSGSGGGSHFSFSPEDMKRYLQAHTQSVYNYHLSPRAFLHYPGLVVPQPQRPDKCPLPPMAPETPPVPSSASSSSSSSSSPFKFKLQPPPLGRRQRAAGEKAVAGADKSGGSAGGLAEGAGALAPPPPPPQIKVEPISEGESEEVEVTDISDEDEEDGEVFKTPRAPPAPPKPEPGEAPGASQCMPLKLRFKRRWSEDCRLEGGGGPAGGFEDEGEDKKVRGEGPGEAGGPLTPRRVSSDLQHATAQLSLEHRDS
# Summary of the method: as §1
# ETV3L = target: T2, ETV3L (Homo sapiens, UniProt Q6ZN32 1-361)
# T2 sequence: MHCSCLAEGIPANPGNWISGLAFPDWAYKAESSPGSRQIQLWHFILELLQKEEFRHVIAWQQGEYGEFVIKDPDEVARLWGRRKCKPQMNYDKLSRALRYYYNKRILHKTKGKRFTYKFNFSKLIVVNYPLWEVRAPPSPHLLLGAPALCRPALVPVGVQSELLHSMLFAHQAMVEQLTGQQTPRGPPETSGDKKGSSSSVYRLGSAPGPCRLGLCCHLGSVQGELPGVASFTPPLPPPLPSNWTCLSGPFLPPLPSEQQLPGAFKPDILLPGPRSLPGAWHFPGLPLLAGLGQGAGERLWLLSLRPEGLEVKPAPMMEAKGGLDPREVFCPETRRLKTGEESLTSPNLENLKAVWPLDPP
# Summary of the method: as §1
# ETS2 = target: T3, ETS2 (Homo sapiens, UniProt P15036 1-469)
# T3 sequence: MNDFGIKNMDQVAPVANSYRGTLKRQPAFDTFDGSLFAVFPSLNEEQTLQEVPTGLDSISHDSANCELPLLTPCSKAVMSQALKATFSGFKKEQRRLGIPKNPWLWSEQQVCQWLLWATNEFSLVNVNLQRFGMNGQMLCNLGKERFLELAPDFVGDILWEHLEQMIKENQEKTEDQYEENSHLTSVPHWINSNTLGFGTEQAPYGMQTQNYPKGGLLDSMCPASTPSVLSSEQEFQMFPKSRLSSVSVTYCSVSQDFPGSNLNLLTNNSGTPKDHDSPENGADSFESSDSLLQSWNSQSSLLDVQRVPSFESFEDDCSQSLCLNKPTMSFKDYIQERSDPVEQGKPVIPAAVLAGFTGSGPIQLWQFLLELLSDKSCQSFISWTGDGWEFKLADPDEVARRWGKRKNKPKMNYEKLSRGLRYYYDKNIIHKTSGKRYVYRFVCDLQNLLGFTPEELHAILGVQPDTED
# Summary of the method: as §1
# SPDEF = target: T4, SPDEF (Homo sapiens, UniProt O95238 1-335)
# T4 sequence: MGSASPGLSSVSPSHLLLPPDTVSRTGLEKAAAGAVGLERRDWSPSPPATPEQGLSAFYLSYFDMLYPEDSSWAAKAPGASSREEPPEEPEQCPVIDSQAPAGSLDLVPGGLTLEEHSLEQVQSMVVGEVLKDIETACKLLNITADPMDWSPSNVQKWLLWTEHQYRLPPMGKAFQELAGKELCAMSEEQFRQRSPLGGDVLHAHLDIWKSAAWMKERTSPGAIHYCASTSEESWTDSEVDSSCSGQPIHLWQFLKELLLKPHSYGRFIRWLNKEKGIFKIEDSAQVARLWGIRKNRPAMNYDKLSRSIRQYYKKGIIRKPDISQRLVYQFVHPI
# Summary of the method: as §1
# ETV7 = target: T5, ETV7 (Homo sapiens, UniProt Q9Y603 1-341)
# T5 sequence: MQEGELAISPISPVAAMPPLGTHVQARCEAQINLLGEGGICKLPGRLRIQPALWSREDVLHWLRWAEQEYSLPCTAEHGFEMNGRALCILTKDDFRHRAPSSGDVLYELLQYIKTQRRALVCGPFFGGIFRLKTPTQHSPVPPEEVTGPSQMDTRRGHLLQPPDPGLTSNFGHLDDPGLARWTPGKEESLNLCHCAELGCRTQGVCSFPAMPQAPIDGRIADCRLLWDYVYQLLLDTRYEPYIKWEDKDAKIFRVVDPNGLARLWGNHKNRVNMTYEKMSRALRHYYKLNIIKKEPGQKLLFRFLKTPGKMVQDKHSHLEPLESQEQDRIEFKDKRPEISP
# Summary of the method: as §1
# ELF5 = target: T6, ELF5 (Homo sapiens, UniProt Q9UKW6-2 1-255)
# T6 sequence: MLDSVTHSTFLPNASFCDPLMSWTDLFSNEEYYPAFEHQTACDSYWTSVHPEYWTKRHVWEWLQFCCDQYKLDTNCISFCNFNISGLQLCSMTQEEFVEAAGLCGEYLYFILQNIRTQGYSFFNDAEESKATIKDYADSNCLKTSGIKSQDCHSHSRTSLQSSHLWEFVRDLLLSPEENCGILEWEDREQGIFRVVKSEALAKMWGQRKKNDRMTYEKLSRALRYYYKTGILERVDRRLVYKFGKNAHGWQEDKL
# Summary of the method: as §1
# ETV3 = target: T7, ETV3 (Homo sapiens, UniProt P41162-2 1-143)
# T7 sequence: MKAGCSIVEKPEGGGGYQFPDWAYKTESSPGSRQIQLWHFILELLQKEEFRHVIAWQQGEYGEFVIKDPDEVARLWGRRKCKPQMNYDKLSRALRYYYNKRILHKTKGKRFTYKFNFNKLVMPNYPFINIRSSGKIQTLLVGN
# Summary of the method: as §1
# ETV6 = ETV6 (Homo sapiens, UniProt P41212 1-452)
# Summary of the method: as §1
# ETV6, sequence (P41212 whole entry): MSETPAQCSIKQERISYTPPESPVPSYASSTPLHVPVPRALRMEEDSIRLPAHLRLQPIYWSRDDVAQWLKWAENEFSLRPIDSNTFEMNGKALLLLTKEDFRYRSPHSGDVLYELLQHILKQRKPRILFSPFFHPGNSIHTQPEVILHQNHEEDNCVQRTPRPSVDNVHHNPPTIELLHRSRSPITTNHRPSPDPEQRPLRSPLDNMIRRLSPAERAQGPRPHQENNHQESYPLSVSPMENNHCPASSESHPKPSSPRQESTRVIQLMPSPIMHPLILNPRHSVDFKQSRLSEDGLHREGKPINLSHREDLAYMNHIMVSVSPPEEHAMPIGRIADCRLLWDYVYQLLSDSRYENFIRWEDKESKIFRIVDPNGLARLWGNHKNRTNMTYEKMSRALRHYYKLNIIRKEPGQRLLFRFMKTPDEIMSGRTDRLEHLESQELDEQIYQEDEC
# ETV1, sequence (P50549 whole entry, the tested form may be a part): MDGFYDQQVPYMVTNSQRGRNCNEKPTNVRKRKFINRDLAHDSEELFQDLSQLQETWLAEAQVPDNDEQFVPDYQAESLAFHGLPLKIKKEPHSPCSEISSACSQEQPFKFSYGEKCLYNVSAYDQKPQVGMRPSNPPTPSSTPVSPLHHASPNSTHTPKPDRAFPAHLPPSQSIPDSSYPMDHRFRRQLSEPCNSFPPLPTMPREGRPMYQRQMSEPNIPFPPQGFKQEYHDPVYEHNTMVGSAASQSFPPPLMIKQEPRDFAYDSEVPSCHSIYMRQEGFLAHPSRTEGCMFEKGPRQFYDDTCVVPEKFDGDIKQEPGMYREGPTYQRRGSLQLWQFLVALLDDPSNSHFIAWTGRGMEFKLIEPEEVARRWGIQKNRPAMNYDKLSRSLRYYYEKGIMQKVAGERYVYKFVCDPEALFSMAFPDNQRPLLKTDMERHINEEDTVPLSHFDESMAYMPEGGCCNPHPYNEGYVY
sequence,measurement,setting,value
AATACA,binding signal,ETV1,"1.31 fold enrichment (6-mer frequency, TF over GST control)"
same,binding signal,ERF,"1.43 fold enrichment (6-mer frequency, TF over GST control)"
same,binding signal,ETV3L,"1.27 fold enrichment (6-mer frequency, TF over GST control)"
same,binding signal,ETS2,"1.25 fold enrichment (6-mer frequency, TF over GST control)"
same,binding signal,SPDEF,"1.37 fold enrichment (6-mer frequency, TF over GST control)"
same,binding signal,ETV7,"1.41 fold enrichment (6-mer frequency, TF over GST control)"
same,binding signal,ELF5,"1.4 fold enrichment (6-mer frequency, TF over GST control)"
same,binding signal,ETV3,"1.28 fold enrichment (6-mer frequency, TF over GST control)"
same,binding signal,ETV6,"1.34 fold enrichment (6-mer frequency, TF over GST control)"
